# HepG2 viability = HepG2 cytotoxicity, counter-screen for TGF-b inhibitors. HepG2 CAGA-GFP viability, ATP luminescence, 18 h. Potency, µM (series often up to 46.1 µM), actives largely listed as cytotoxic. 0.76% of 410,000 active. AID 588856
#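 CellTiter-Glo luminescence gave cytotoxicity after 18 hours at 37 degrees C. The cells were HepG2 CAGA-GFP in 1% FBS DMEM, stimulated with 500 pg/mL TGF-beta after compound addition. %Activity was normalised to no-cell wells (complete cell-killing) and DMSO (no toxicity), and curves were fitted and classified.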
# RORgamma inh = ROR gamma (mouse) transcription inhibition; Drosophila S2 Gal4-RORgamma UAS-luciferase reporter, 20 h; Potency, µM (doses to about 53.6 µM), most hits filed as inhibitors; 5.4% of 310,000 active; also: nearly all actives have a fitted effect of over 60% in size
# Target sequence (P51450 whole entry, looked up, the tested form may be a part): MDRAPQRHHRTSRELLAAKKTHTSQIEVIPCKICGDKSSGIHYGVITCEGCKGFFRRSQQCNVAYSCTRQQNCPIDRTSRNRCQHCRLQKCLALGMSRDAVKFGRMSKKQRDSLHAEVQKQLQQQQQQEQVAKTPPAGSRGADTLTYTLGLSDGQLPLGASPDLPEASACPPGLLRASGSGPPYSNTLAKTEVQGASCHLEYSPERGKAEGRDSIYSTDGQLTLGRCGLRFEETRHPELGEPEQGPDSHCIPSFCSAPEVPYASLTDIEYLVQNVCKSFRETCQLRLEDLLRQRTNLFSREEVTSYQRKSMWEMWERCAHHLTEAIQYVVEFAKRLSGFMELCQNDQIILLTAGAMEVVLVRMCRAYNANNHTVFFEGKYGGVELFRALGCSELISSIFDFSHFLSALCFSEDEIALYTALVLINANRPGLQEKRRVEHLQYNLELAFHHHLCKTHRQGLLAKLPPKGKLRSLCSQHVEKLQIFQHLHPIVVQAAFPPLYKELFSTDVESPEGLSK
#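 A Gal4/UAS one-hybrid system in insect cells: metallothionein-promoter Gal4–ROR gamma fusion plus Photinus luciferase reporter. Copper sulfate 700 uM final, 20 hr ambient incubation, luminescent detection after 10 min with reagent.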
# TGFb SMAD3 inh = TGF-b pathway inhibition | Potency, µM (titrated, usually from 46.1 µM), hits mostly inhibitors | HepG2 CAGA-GFP TGF-b/SMAD3 reporter, GFP fluorescence, 18 h; TGF-beta stimulated, 500 pg/mL final | 1.2% of 410,000 active | AID 588855; also: nearly all actives have a fitted effect of over 65% in size
#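 Using HEPG2 CAGA-GFP reporter cells at 1000 cells/well, we pinned test compounds, stimulated with recombinant TGF-beta (500 pg/mL final) and measured total well GFP after 18 h.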
# VP16 counter = inhibits Gal4-VP16 luciferase reporter, ROR gamma counter-screen; Drosophila S2 Gal4-VP16 UAS-luciferase, luminescence, 20 h; AID 2546; 3.5% of 310,000 active; Potency, µM (series often up to 53.6 µM), actives largely listed as inhibitors;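 also: Gal4-VP16 expression switched on by copper sulfate through the metallothionein promoter; nearly all actives have a fitted effect of over 50% in size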
# ATXN viability = cell viability loss in ATXN counter-screen; S2 cells (HEK-293 line with an ATXN2-luciferase reporter) viability, CellTiter-Fluor protease fluorescence, 24 h; Potency, µM (highest dose often 56.7 µM), most hits filed as cytotoxic; 0.49% of 400,000 active; AID 651635; also: nearly all actives have a fitted effect of over 40% in size
# ATXN2 expr inh = inhibitors of ATXN2 expression; HEK-293 ATXN2-luciferase reporter, luminescence, 24 h; Potency, µM (top dose mostly 57 µM), usual class: inhibitors; 0.72% of 360,000 active; also: nearly all actives have a fitted effect of over 55% in size
#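 ATXN2-luciferase reporter cells (luciferase flanked by upstream and downstream ATXN2 gene portions) were treated 24 h at 37 °C with compounds at up to 57 uM. SteadyGlo luminescence gave expression; GF-AFC fluorescence gave viability.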
# A number is an active result; 0 = inactive; ? = inconclusive; - = not tested or not shown; ! = not active in a repeat; [ ] = another dose, or the depositor's remark. Compounds with a hit are over-represented: about 6.3% of the library has one in this group of screens. Calls follow the shape of the dose curve; as a rule, active = well fitted curve in the direction sought with a large enough effect; inconclusive = small, poorly fitted or top-dose-only effect, or another doubt; inactive = no such curve, though single readings can be large; an effect the other way counts as inactive or inconclusive.
SMILES,HepG2 viability,RORgamma inh,TGFb SMAD3 inh,VP16 counter,ATXN viability,ATXN2 expr inh
COc1ccc(NC(=S)NC(=O)c2ccc3c(c2)OCCO3)cc1,0,-,0,-,0,0
Cc1cc(C)cc(NC(=S)N2CCN(c3ccc(F)cc3)CC2)c1,0,7.1µM,0,0,0,0
Cn1nc(C(=O)Nc2ccc3c(c2)OCCO3)cc1C(=O)O,0,0,0,0,0,0
C(=N\n1cnnc1)/c1ccc(OCc2ccccc2)cc1,0,0,0,0,0,0
COC(=O)[C@@H]1C[C@@H](NC(=O)c2cccc3c(C)c(C)[nH]c23)CN1Cc1cccc2ccccc12,-,-,-,-,0,-
COc1cc(CNC2CCCC2)cc(Cl)c1OCc1ccccc1F,11.2µM,0,?,0,-,20µM
COc1cccc(/C=N/NC(=O)CNC(=O)c2cccs2)c1O,0,3.2µM,0,11µM,0,?
Fc1ccc(-c2nnc(-c3ccc(Cl)cc3Cl)o2)cc1,0,14.1µM,0,10µM,0,0
CCCCCCCCCn1ccc(=N)cc1,0,?,?,1.58µM,0,2.12µM
CC(=O)c1ccc(N/C=C\C(=O)c2ccc(C)cc2)cc1,0,0,0,0,0,0
COc1ccc(C)cc1NC(C)C(=O)c1c[nH]c2ccccc12 (centres undefined),0,-,0,-,-,-
O=C(Nc1ncc(Cc2cc(Cl)ccc2Cl)s1)c1ccc([N+](=O)[O-])cc1,0,1µM,?,4.47µM,0,0
Nc1cc(=O)[nH]c(SC/C=C/c2ccccc2)n1,0,0,0,?,0,0
CNS(=O)(=O)c1cn(CC(=O)N2CCN(c3cccc(C)c3C)CC2)cc1S(=O)(=O)NC,0,-,0,-,-,-
O=C(Nc1ncc(Cc2ccc(SC(F)F)cc2)s1)c1ccccc1,0,13µM,?,20µM,?,0
C[C@H](CO)N1C[C@H](C)[C@H](CN(C)C(=O)Nc2ccc(F)cc2)Oc2ccc(NC(=O)NC3CCCCC3)cc2CC1=O,0,-,0,-,0,0
CC1(C)CCC(c2ccc(Cl)cc2)=C(CN2CCN(c3ccc(C(=O)NS(=O)(=O)c4ccc(N[C@H](CCN5CCOCC5)CSc5ccccc5)c(S(=O)(=O)C(F)(F)F)c4)cc3)CC2)C1,5.6µM,-,?,-,-,?
COc1ccc(C(C)C)cc1S(=O)(=O)NCc1ccccn1,0,13µM,0,0,0,0
Cc1ccc(-c2cc(-c3ccc(F)cc3)n[nH]2)c(O)c1,0,5.6µM,0,7.1µM,0,0
CCCCc1c(C)nn(-c2nnc3c4ccccc4n(CC)c3n2)c1C,0,1.8µM,0,4µM,?,0
CN1CCN(C(=S)NC(=O)c2cccc([N+](=O)[O-])c2)CC1,0,1µM,0,1.3µM,0,0
COc1cccc(NC(=S)NN=C2CCC(C(C)(C)C)CC2)c1 (centres undefined),0,?,0,0,0,0
CC(C)c1ccc(C(=O)NCCCN2CCN(CCCNC(=O)c3ccc(C(C)C)cc3)CC2)cc1,17.8µM,?,14.1µM,?,?,0
CC1=C(C(=O)N2CCCCCC2)CC(CC(=O)NCc2ccco2)C(=O)N1Cc1ccccc1 (centres undefined),0,-,0,-,0,0
C=C(C)CNC(=S)NNC(=O)CCn1c2ccc(Cl)cc2c2cc(Cl)ccc21,0,0.63µM,?,0.5µM,?,0
SMILES,HepG2 viability,RORgamma inh,TGFb SMAD3 inh,VP16 counter,ATXN viability,ATXN2 expr inh
COc1ccc(CCNC(=O)c2coc(=O)c(Br)c2)cc1,13µM,0,18µM,0,-,?
O=C(Nc1nc2ccccc2[nH]1)C1CCCC1,0,7.1µM,0,?,0,0
CCC(C(=O)N1CCN(c2ccc(OC)cc2)CC1)n1nc(C)n2c(cc3occc32)c1=O (centres undefined),0,-,10µM,-,?,0
Cc1cc(/C=C\c2ccc3cc(N(C)C)ccc3[n+]2C)c(C)n1-c1ccccc1,0,0[2.98 µM],?,2.8µM,4µM,1µM
Cc1cccc(N/C=C/c2onc(C)c2[N+](=O)[O-])c1,0,0,0,0,0,0
Cc1ccc(S(=O)(=O)Nc2cc3c(cc2Cl)n(C)c(=O)c(=O)n3C)cc1,0,-,0,-,0,0
O=C(COc1ccccc1)Nc1nnc(-c2ccc3c(c2)CCCC3)o1,0,5.6µM,0,3.5µM,0,0
COc1ccccc1CNc1ncncc1-c1ccccc1Cl,-,0,-,0,-,-
Cc1cccc(N2CCN(c3nc4ccccc4c(=O)n3-c3ccc(Cl)cc3)CC2)c1C,0,-,0,-,-,-
COc1ccc(S(=O)(=O)c2cnc3ccccc3n2)cc1,0,11µM,0,?,0,0
Cc1cccc(NC(=S)NNc2cccc(Cl)c2)c1,0,2µM,?,?,0,0
Cc1ccc(/C=C/C(=O)N2CCN(c3ncccn3)CC2)o1,0,?,10µM,?,?,0
CN1N=C(C(=O)N2CCOc3ccc(CN4CCCC(C(=O)c5cccnc5)C4)cc3C2)CCC1=O (centres undefined),-,-,-,-,0,-
O=C(CCC1N=C2c3ccccc3N=C(SCC(=O)Nc3ccc(F)cc3)N2C1=O)NCc1ccco1 (centres undefined),0,-,0,-,-,-
CC1=NN(C(=O)COc2ccccc2)C(O)(c2ccccc2)C1 (centres undefined),0,6.3µM,0,10µM,0,0
Cc1ccsc1C(=O)Nc1nc2ccccc2[nH]1,0,2µM,?,7.1µM,0,-
Oc1ccc(/C=N/NC(=S)Nc2cccnc2)cc1,0,?,0,?,0,-
O=c1c2ccccc2nc(N/N=C/c2c(O)ccc3ccccc23)n1O,0,0.891µM,0,12.6µM,0,?
O=C1C=C(c2cc3ccccc3o2)C[C@@H](c2ccc(F)cc2)C1,0,-,0,-,0,0
CCc1cc(-c2nc(N)ncc2-c2csc(C)n2)c(O)cc1OC,0,0,0,0,?,-
O=C(N/N=C/c1cccc([N+](=O)[O-])c1O)c1cccs1,0,1.12µM,?,0.794µM,?,?
CCOC(=O)c1ccc(N2C(=O)c3n[nH]c(-c4ccco4)c3C2c2ccc([N+](=O)[O-])cc2)cc1 (centres undefined),0,0[10 µM],?,0,?,?
Cc1cc(NC(=O)C(C)(C)C)cc(-c2nc3ncccc3o2)c1O,0,-,0,-,0,0
CC(C)C[C@H](NC(=O)[C@H](CC(C)C)NC(=O)[C@H](CCC(N)=O)NC(=O)[C@H](CO)NC(=O)[C@@H]1CCCN1C(=O)[C@H](CO)NC(=O)[C@H](CO)NC(=O)[C@@H](NC(=O)[C@H](Cc1cnc[nH]1)NC(=O)[C@H](CCC(=O)O)NC(=O)[C@H](Cc1ccc(O)cc1)NC(=O)[C@H](CCCCN)NC(=O)[C@H](CCC(N)=O)NC(=O)[C@H](Cc1ccc(O)cc1)NC(=O)[C@H](CC(=O)O)NC(=O)[C@@H](NC(=O)[C@@H]1CCCN1C(=O)[C@H](CC(=O)O)NC(=O)[C@H](CC(N)=O)NC(=O)[C@H](CC(=O)O)NC(=O)CNC(=O)[C@H](CC(=O)O)NC(=O)[C@@H]1CCCN1C(=O)[C@H](CCC(N)=O)NC(=O)[C@H](Cc1ccc(O)cc1)NC(=O)[C@H](C)NC(=O)[C@H](Cc1c[nH]c2ccccc12)NC(=O)[C@H](Cc1ccccc1)NC(=O)[C@@H](NC(=O)[C@@H](N)CO)[C@@H](C)O)[C@@H](C)O)[C@@H](C)O)C(=O)N[C@@H](C)C(=O)N1CCC[C@H]1C(=O)NCC(=O)N[C@@H](CC(=O)O)C(=O)N[C@@H](Cc1ccc(O)cc1)C(=O)O,-,0,-,0,-,-
CCc1c(C)nc2ncnn2c1NCCc1ccc(Cl)cc1,0,?,0,11µM,0,0
O=C1CSC(=NC2CCCCC2)N1,0,?,0,?,0,0
CCOc1ccc(Oc2cc(NC(=O)c3ccco3)cc([N+](=O)[O-])c2)cc1,0,?,?,?,0,0
CCN(CC)c1ccc(/C=N/NC(=O)c2cccc(S(=O)(=O)Nc3ccccc3OC)c2)c(O)c1,0,2.5µM,?,4.5µM,-,?
O=C(N/N=C/C=C\c1ccccc1[N+](=O)[O-])c1ccccn1,0,?,0,0,0,0
CCOc1ccc2c(ccc(/C=C/c3cc(C)c4cccnc4c3O)[n+]2C)c1,0,-,7.08µM,-,7.52µM,?

# High-throughput results: PubChem, National Center for Advancing Translational Sciences (NCATS)
